Measurements from PubChem BioAssay AID2112 (National Center for Advancing Translational Sciences (NCATS), 2009).
In all, about 240,000 compounds went through this assay and about 15 (0.006%) were called active. Calls come from the whole dose curve; as a rule, active = well fitted inhibition curve with a large enough effect; inconclusive = small, poorly fitted or top-dose-only effect, or effect the other way, or another doubt; inactive = no such curve, though single readings can be large or run the other way. The list is a sample of the results.

What follows are molecules tested against Lysosomal alpha-glucosidase (Homo sapiens) (UniProt P10253) (assay: qHTS Assay for Inhibitors and Activators of Human alpha-Glucosidase From Spleen Homogenate). Details: 4-MU-alpha-glucoside fluorescence; series mostly up to 79.9 µM.
Excerpt: NIH Chemical Genomics Center [NCGC] NIH Molecular Libraries Probe Production Centers Network [MLPCN] MLPCN Grant: R03 MH084841-01 Assay Submitter (PI): Wei Zheng NCGC Assay Overview: Alpha-glucosidase is responsible for the hydrolysis of terminal, non-reducing 1,4-linked alpha-D-glucose residues, which releases alpha-D-glucose. It is a lysosomal hydrolase that is required for the degradation of a small percentage (1-3%) of cellular glycogen in humans. Deficiency of this enzyme results in glycogen-storage disease type II (GSDII), also referred to as Pompe disease, an autosomal recessive disorder. Structurally normal glycogen is accumulated in the lysosomes and cytoplasm in affected patients, primarily in muscle tissues. Excessive glycogen storage within lysosomes may interrupt normal functioning of other organelles and leads to cellular injury. In turn, this leads to enlargement and dysfunction of the entire organ involved (eg: cardiomyopathy and muscle weakness). It has been reported that the improper folding and trafficking of alpha-glucosidase resulting from genetic mutations may account for a significant number of Pompe patients. […] We optimized this alpha-glucosidase assay in 1536-well plate format for identification of novel small molecule inhibitors or activators with structures other than the sugar analogs in order to develop new pharmacological chaperones. In particular, this assay is directed towards discovering compounds active in a more natural setting, tissue homogenate, that may have been missed by screens of the purified enzyme under more stringent conditions.
NCGC Assay Protocol Summary: This is a fluorogenic enzyme assay with 4-methylumbelliferyl-alpha-D-glucopyranoside as the substrate and human spleen homogenate containing alpha-glucosidase as the enzyme preparation. Upon hydrolysis of this fluorogenic substrate, the resulting product, 4-methylumbelliferone (which excites at 365 nm and emits at 440 nm) can be detected by a fluorescence plate reader. Data were normalized to the controls for basal activity (without enzyme) and 100% activity (with enzyme). The AC50 values were determined from concentration-response data modeled with the standard Hill equation. Assay buffer: 50 mM citric acid (titrated with potassium phosphate to pH 5.0), 0.01% Tween-20 (pH 5.0 is an optimal condition for this enzyme assay) 1536-well assay protocol for the alpha-glucosidase from human spleen homogenate: (1) Add 2 ul/well spleen homogenate (1 ug) (2) Add 23 nL compounds in DMSO solution. The final titration was 0.5 nM to 58 uM. (3) Add 2 ul of substrate (1 mM final) (4) Incubate at 37 C for 40 min (5) Add 2 ul stop solution (1M NaOH and 1M Glycine mixture, pH 10) (6) Detect the assay plate in a ViewLux plate reader (PerkinElmer) with Ex=365 nm and Em=440nm. Keywords: Alpha-glucosidase, Pompe Disease, pharmacological chaperone, chaperone therapy, high throughput screening, alpha-glucosidase inhibitor, MLSMR, MLSCN, NIH Roadmap, qHTS and NCGC

outcome, inactive:
BrC1C(Br)C(Br)C(Br)C(Br)C1Br (stereo not drawn), CCCC(Cl)CCCC(Cl)CCC(Cl)CCC(Cl)CCC(Cl)CCCC(Cl)CCC (stereo not drawn), O=C(NC(CC(=O)N1CCN(c2ccccc2)CC1)c1ccccc1)c1ccccc1Cl (stereo not drawn), CC1(C)Cc2cccc(OCC(=O)N3CCN(c4ccc([N+](=O)[O-])cc4)CC3)c2O1, O=C1C2C(c3ccccc3)CC=CC2C(c2ccoc2)N1Cc1ccccc1 (stereo not drawn), COC(=O)CCc1ccccc1S(=O)(=O)N(CCC(=O)OC)Cc1ccccc1, C=CCSC(CC)(CC)C(N)=O, C/C(=N\NC(=S)Nc1ccc(C)cc1)c1cc2ccccc2o1, O=C(OCC(COC(=O)c1ccccc1)(COC(=O)c1ccccc1)COC(=O)c1ccccc1)c1ccccc1, Nc1nc2c(ncn2[C@@H]2O[C@H](COP(=O)(O)OP(=O)(O)OP(=O)(O)O)[C@@H](O)C2O)c(=O)[nH]1 (stereo partly drawn), C[C@H]1CCC[C@@]2(C)CCCC[C@]12O, CCC(C(=O)Nc1ccc(C(C)C)cc1)c1ccccc1 (stereo not drawn), COc1ccc(C2/C=C\CN(C(=O)c3ccc(C)cc3)C(Cc3ccccc3)C(=O)N2Cc2ccc(F)cc2)cc1 (stereo not drawn), CC(C)CC(COCc1ccc(Cl)cc1)N1CCN(C(=O)c2ccc(C(F)(F)F)cc2)CCC1=O (stereo not drawn), COc1ccc(C(CCN2CCOCC2)c2c(OC)cc(OC)c3c2OC(=O)CC3c2ccc(OC)cc2)cc1 (stereo not drawn), Cc1ccc(Nc2nc(C)cc(C)c2C(N)=O)cc1, O=C(CN1C(=O)NC(Cc2ccccc2)(Cc2ccccc2)C1=O)NCC1CCCCC1, C=C1CCN(C(CC(C)C)C(=O)NCc2cc(OC)c(OC)c(OC)c2)S(=O)(=O)c2ccccc21 (stereo not drawn), CCOC(=O)C(=CNNc1ccsc1C(=O)OC)C(=O)OCC, CCCCN(CC)CCNC(=O)CCNC(=O)Cn1ccc2ccccc2c1=O, O=C(CCCc1ccccc1)NCc1ccccc1, COC(=O)c1c(C)[nH]c(C(=O)/C=C/c2ccc(Cl)cc2)c1C, O=c1ccn([C@@H]2O[C@H](COP(=O)(O)OP(=O)(O)OP(=O)(O)O)[C@@H](O)[C@H]2O)c(=O)[nH]1, COCOc1cc(OC)ccc1C(=O)/C=C/c1ccc([N+](=O)[O-])cc1, CC(C)CO, CC(=O)Nc1ccc(S(=O)(=O)N2N=NC3C2C2CC4C3(CN(C(=O)OC(C)(C)C)S4(=O)=O)O2)cc1 (stereo not drawn), O=C(CCN1CCCCC1)N=Nc1c(O)[nH]c2ccccc12, CC(=O)OCC(NC(=O)C(Cc1ccccc1)NC(=O)OC(C)(C)C)C1OC(n2ccc(=O)[nH]c2=O)C(OC(C)=O)C1OC(C)=O (stereo not drawn), COc1ccc(NC(=O)c2sc(N3CCOCC3)nc2-c2ccccc2)c(OC)c1, S=C(NNC(=S)NC1CC2CCC1C2)NC1CC2C=CC1C2 (stereo not drawn), O=S(O)S(=O)(=O)O, COc1ccc(-c2ccc(OC)c(C3C4C=CCC(C)C4C(=O)N3Cc3ccccc3)c2)cc1C (stereo not drawn), COC(=O)c1ccc([C@@H](O)[C@H](C)C(=O)CC(=O)OC(C)(C)C)cc1, O=C(Cc1c[nH]c2ccccc12)N/N=C/c1cccc(F)c1, CCN(CC)CCNCc1ccc(OCc2ccc(Cl)nc2)c(OC)c1, N#CC1=C(N)Oc2[nH]c(=S)[nH]c(=O)c2C12C(=O)Nc1ccccc12 (stereo not drawn), C/C(=N\NC(=O)c1cc2c(s1)CCC(C)C2)c1cccnc1 (stereo not drawn), O=C(Nc1cccc(CCc2ccccn2)c1)c1ccc(Cl)cc1, C=C1/C(=C\C=C2\CCCC3(C)C2CCC3C(C)/C=C/C(O)C2CC2)CC(O)CC1O (stereo not drawn), Clc1ccc(C2=CSC3=Nc4cccc5cccc(c45)N23)cc1, CCOc1ccc(CN2CCN(Cc3ccc(C)o3)CC2CCO)cc1 (stereo not drawn), COc1ccc(NC(C(=O)Nc2cccc(C(C)=O)c2)c2ccccc2)cc1 (stereo not drawn), N#CCC(=O)N/N=C/c1ccc(SCC(=O)Nc2ccccc2)o1, O=C(O)c1ccc(/C=C2/SC(=S)N(c3cccc(C(F)(F)F)c3)C2=O)cc1, O=c1cc(-c2ccc(O)cc2)oc2c(-c3cc(-c4cc(=O)c5c(O)cc(O)cc5o4)ccc3O)c(O)ccc12, COc1ccc([N+](=O)[O-])cc1NC(=O)C(C)OC(=O)C1c2ccccc2Oc2ccccc21 (stereo not drawn), Cc1cc(C)nc(NS(=O)(=O)c2ccc(N/C=C\C(=O)c3cccs3)cc2)n1, CC(=O)N1CC[n+]2c(-c3ccc([N+](=O)[O-])cc3)csc21
